Source: PubChem BioAssay AID651642 (Sanford-Burnham Center for Chemical Genomics, 2012)
Calls of active or inactive are those of the source.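 Rule for the calls: active = average half-effect concentration of 10 µM or less in every one of the four cell panels; inactive = the rest.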

What follows are compounds tested on H9c2 (assay: protection of cardiomyocytes from stress damage, SAR follow-up, cell-based, panel, H9c2 and HL-1, H2O2, 2-deoxyglucose, ATP luminescence (AID 651642)). Details: H9c2/HL-1 cardiomyocyte 2-deoxyglucose damage, mean of runs, with 2-deoxyglucose.
`COc1cc(-c2cc(C(=O)Nc3cccc(-c4nn[nH]n4)c3)c3ccccc3n2)cc(OC)c1OC` was tested, and the outcome was “inactive”. With `COc1ccc2nc(-c3cc(OC)c(OC)c(OC)c3)cc(C(=O)Nc3cccc(C(C)=O)c3)c2c1` the outcome was “inactive”. In the case of `COc1cc(-c2cc(C(=O)Nc3cccc(C(=O)NC4CC4)c3)c3ccccc3n2)cc(OC)c1OC`, the outcome is reported as “inactive”. For `COc1ccc2c(c1OC)C(=O)N1c3ccccc3C(=O)N(Cc3ccncc3)C21` (configuration not stated), the outcome was “inactive”. For `CCOC(=O)c1cccc(NC(=O)c2cc(-c3cc(OC)c(OC)c(OC)c3)nc3c(Cl)cccc23)c1`, the outcome was “inactive”. For `COc1cc(-c2cc(C(=O)Nc3cccc(C(C)=O)c3)c3cccc(Cl)c3n2)cc(OC)c1OC`, the outcome was “inactive”. `CCOC(=O)c1cccc(NC(=O)c2cc(-c3cc(OC)c(OC)c(OC)c3)nc3ccc(C)cc23)c1` was tested, and the outcome was “inactive”. With `COc1ccc2c(c1OC)C(=O)N1c3ccccc3C(=O)N(Cc3cccc(C)c3)C21` (configuration not stated) the outcome was “inactive”. For `COc1cc(-c2cc(C(=O)Nc3cccc(C(C)=O)c3)c3ccccc3n2)cc(OC)c1OC`, the outcome was “inactive”. For `COc1ccc2c(c1OC)C(=O)N1c3ccccc3C(=O)N(Cc3c(Cl)cccc3Cl)C21` (configuration not stated), the outcome was “inactive”. With `COc1ccc2c(c1OC)C(=O)N1c3ccccc3C(=O)N(Cc3ccccc3F)C21` (configuration not stated) the outcome was “inactive”. `CCOC(=O)c1cccc(NC(=O)CNC(=O)c2cc(-c3cc(OC)c(OC)c(OC)c3)nc3ccc(OC)cc23)c1` was tested, and the outcome was “active”. In the case of `COc1ccc2c(c1OC)C(=O)N1c3ccccc3C(=O)N(Cc3ccc(F)cc3)C21` (configuration not stated), the outcome is reported as “inactive”. With `COc1ccc(NC(=O)CNC(=O)c2cc(-c3cc(OC)c(OC)c(OC)c3)nc3ccccc23)cc1` the outcome was “inactive”. In the case of `COc1cc(-c2cc(C(=O)Nc3cccc(C(=O)N4CCOCC4)c3)c3ccccc3n2)cc(OC)c1OC`, the outcome is reported as “inactive”. With `COc1ccc2c(c1OC)C(=O)N1c3ccccc3C(=O)N(Cc3ccc(C)cc3)C21` (configuration not stated) the outcome was “inactive”. `CCOC(=O)c1cccc(NC(=O)c2cc(-c3cc(OC)c(OC)c(OC)c3)nc3ccc(Br)cc23)c1` was tested, and the outcome was “inactive”. For `COc1cc(-c2cc(C(=O)Nc3cccc(C(=O)Nc4ccccc4)c3)c3ccccc3n2)cc(OC)c1OC`, the outcome was “active”. In the case of `COc1cc(-c2cc(C(=O)Nc3cccc(C#N)c3)c3ccccc3n2)cc(OC)c1OC`, the outcome is reported as “inactive”. In the case of `COc1cc(-c2cc(C(=O)NCC(=O)Nc3ccc(C(C)=O)cc3)c3cc(F)ccc3n2)cc(OC)c1OC`, the outcome is reported as “inactive”. `COc1cc(-c2cc(C(=O)Nc3cccc(C(N)=O)c3)c3ccccc3n2)cc(OC)c1OC` was tested, and the outcome was “inactive”. In the case of `COc1cc(-c2cc(C(=O)Nc3cccc(C(C)=O)c3)c3ccc(Cl)cc3n2)cc(OC)c1OC`, the outcome is reported as “inactive”. In the case of `COc1cc(-c2cc(C(=O)Nc3cccc(C(C)=O)c3)c3cc(Br)ccc3n2)cc(OC)c1OC`, the outcome is reported as “inactive”. For `CCOC(=O)c1cccc(NC(=O)c2cc(-c3cc(OC)c(OC)c(OC)c3)nc3ccc(F)cc23)c1`, the outcome was “inactive”. For `CCOC(=O)c1cccc(NC(=O)CNC(=O)c2cc(-c3cc(OC)c(OC)c(OC)c3)nc3ccc(Br)cc23)c1`, the outcome was “active”. With `COc1cc(-c2cc(C(=O)NCC(=O)Nc3cccc(C(C)=O)c3)c3cc(Br)ccc3n2)cc(OC)c1OC` the outcome was “active”. In the case of `COc1ccc2nc(-c3cc(OC)c(OC)c(OC)c3)cc(C(=O)NCC(=O)Nc3cccc(C(C)=O)c3)c2c1`, the outcome is reported as “active”. With `CCOC(=O)c1cccc(NC(=O)CNC(=O)c2cc(-c3cc(OC)c(OC)c(OC)c3)nc3ccccc23)c1` the outcome was “inactive”. In the case of `COC(=O)CNC(=O)c1cccc(NC(=O)c2cc(-c3cc(OC)c(OC)c(OC)c3)nc3ccccc23)c1`, the outcome is reported as “active”. In the case of `CCNC(=O)c1cccc(NC(=O)c2cc(-c3cc(OC)c(OC)c(OC)c3)nc3ccccc23)c1`, the outcome is reported as “inactive”. `CCOC(=O)c1ccccc1NC(=O)c1cc(-c2cc(OC)c(OC)c(OC)c2)nc2ccccc12` was tested, and the outcome was “inactive”. With `COc1cc(-c2cc(C(=O)Nc3cccc(C(C)=O)c3)c3cc(C)ccc3n2)cc(OC)c1OC` the outcome was “inactive”.
